Source: PubChem BioAssay (EPA / NIEHS)
Inconclusive results are not listed. The source made the active and inactive calls. How the source made its calls, unless noted: active means hit-call score of the fitted dose curve at least 0.9, where 1 is the maximum; inactive means score below 0.9.

What was measured:
[1] = CCTE_Shafer_MEA_dev_firing_rate_mean: CCTE's Neural Network Formation Assay for Mean Firing Rate, Shafer Lab (AID 2284031);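 further: curve fitted for loss of firing so AC50 reflects decreased mean firing rate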
Procedure, shortened: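 Steps: seed rat cortical cells (1.5 x 10^5/well) with laminin on PEI-coated MEA; dose day 0; record DIV 5/7/9/12, full media and compound exchange after DIV 5 and 9 recordings; compute well-mean firing rate AUC.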

[2] = CCTE_Shafer_MEA_dev_per_burst_spike_percent: CCTE's Neural Network Formation Assay for Percent of Spikes in a Burst, Shafer Lab (AID 2284032);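 further: fitted as a decrease in burst spike percentage below DMSO baseline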
Procedure, shortened: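 Value is trapezoidal AUC over recordings on days 5, 7, 9 and 12 of the well-mean fraction of spikes falling in single-electrode bursts; rat cortical cultures exposed continuously from plating, treatment renewed DIV 5 and 9, fitted downward against DMSO.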

[3] = CCTE_Shafer_MEA_dev_active_electrodes_number: CCTE's Neural Network Formation Assay for Number of Active Electrodes, Shafer Lab (AID 2284040; active means hit-call score of the fitted dose curve at least 0.9, where 1 is the maximum;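 further: potency for loss of active electrodes versus DMSO so lower counts are hits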)
Procedure, shortened: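 Counts electrodes per well firing at least 5 spikes/min, recorded on days 5, 7, 9 and 12 in rat cortical cultures dosed continuously from plating (treatment refreshed DIV 5, 9). Value is the area under the curve over recordings, fitted downward relative to DMSO.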

[4] = CCTE_Shafer_MEA_dev_burst_rate: CCTE's Neural Network Formation Assay for Burst Rate, Shafer Lab (AID 2284042);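 further: potency for loss of burst rate below DMSO control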
Procedure, shortened: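 Developmental network assay measuring how 12-day exposure of rat cortical neuron cultures alters bursting on extracellular MEA recordings. Values are AUC of well-mean burst rate across four recording days, relative to DMSO vehicle.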

[5] = CCTE_Shafer_MEA_dev_bursting_electrodes_number: CCTE's Neural Network Formation Assay for Number of Bursting Electrodes, Shafer Lab (AID 2284043; active means hit-call score of the fitted dose curve at least 0.9, where 1 is the maximum;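 further: potency is for loss of bursting electrodes relative to DMSO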)
Procedure, shortened: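 Counted: electrodes with burst rate ≥1 per 2 min in each well. Cells: primary rat cortex, 1.5 x 10^5/well, on 16-electrode MEA wells. Exposure: DIV 0–12, compound renewed DIV 5 and 9. Recording days 5, 7, 9, 12; AUC vs DMSO baseline.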

[6] = CCTE_Shafer_MEA_dev_per_burst_interspike_interval: CCTE's Neural Network Formation Assay for Burst Interspike Interval, Shafer Lab (AID 2284044);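 further: potency for a decrease of within-burst interspike interval below DMSO level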
Procedure, shortened: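 Primary rat cortical neurons on 48-well MEA plates, exposed from day 0 through day 12, treatment renewed at DIV 5 and 9. Within-burst interspike interval recorded days 5, 7, 9, 12, well-averaged, summarised as AUC; negative fit versus DMSO.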

[7] = CCTE_Shafer_MEA_dev_burst_duration_mean: CCTE's Neural Network Formation Assay for Mean Burst Duration, Shafer Lab (AID 2284045)
Procedure, shortened: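 Network-formation assay in primary rat cortical neurons; treatment spans twelve days of development. Mean burst duration per well is integrated by trapezoidal AUC and fitted in the loss-of-signal direction against DMSO baseline.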

[8] = CCTE_Shafer_MEA_dev_interburst_interval_mean: CCTE's Neural Network Formation Assay for Mean Interburst Interval, Shafer Lab (AID 2284046);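 further: well-mean interburst interval of bursting electrodes as AUC over four recording days; curve fitted for decrease in interburst interval relative to DMSO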
Procedure, shortened: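 Network formation assay in primary rat cortical cultures, exposed from DIV 0 to 12. Mean interburst interval per well, integrated as AUC over four recordings.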

[9] = CCTE_Shafer_MEA_dev_inter_network_spike_interval_mean: CCTE's Neural Network Formation Assay for Mean Inter-network Spike Interval, Shafer Lab (AID 2284047)
Procedure, shortened: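 Compound was given at plating to primary rat cortical neurons and renewed with full medium changes on DIV 5 and 9. Extracellular activity was recorded on days 5, 7, 9, 12; AUC values were fitted for loss relative to DMSO control.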

[10] = CCTE_Shafer_MEA_dev_network_spike_number: CCTE's Neural Network Formation Assay for Number of Network Spikes, Shafer Lab (AID 2284048);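 further: synchronized bursts across electrodes counted on days 5 7 9 12 and integrated as AUC; fit as a loss of signal meaning fewer network spikes than DMSO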
Procedure, shortened: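 Extracellular recordings from 16-electrode wells track network formation in rat cortical cultures under continuous treatment from plating. The endpoint is network spike number, expressed as AUC across DIV 5–12 relative to DMSO vehicle.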

[11] = CCTE_Shafer_MEA_dev_network_spike_peak: CCTE's Neural Network Formation Assay for Mean Number of Electrodes in Network Spike, Shafer Lab (AID 2284049);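 further: fitted for loss of signal meaning fewer electrodes in network spikes than DMSO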
Procedure, shortened: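 Continuous 12-day exposure of rat cortical cultures, starting at plating, on MEA plates. Endpoint: electrodes participating in network-spike peaks, AUC across DIV 5–12, DMSO as negative control.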

[12] = CCTE_Shafer_MEA_dev_spike_duration_mean: CCTE's Neural Network Formation Assay for Mean Spike Duration, Shafer Lab (AID 2284051);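 further: mean network spike duration pooled as area under curve over DIV 5 to 12 recordings; potency for a decrease in mean network spike duration versus DMSO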
Procedure, shortened: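 With DMSO as baseline, loss of mean network spike duration was scored from extracellular recordings of rat cortical neurons on MEA plates. Exposure spanned plating to DIV 12; the four recording days were collapsed into one AUC value.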

[13] = CCTE_Shafer_MEA_dev_network_spike_duration_std: CCTE's Neural Network Formation Assay for Standard Deviation of Network Spike Duration, Shafer Lab (AID 2284052);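 further: area under curve of spike duration SD across recording days 5 to 12; hits are decreases in network spike duration SD versus DMSO vehicle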
Procedure, shortened: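 Developing networks of rat cortical neurons were exposed over twelve days in vitro on 48-well MEA plates. Trapezoidal AUC of recordings (DIV 5–12) was analysed for signal loss relative to DMSO vehicle.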

[14] = CCTE_Shafer_MEA_dev_per_network_spike_spike_number_mean: CCTE's Neural Network Formation Assay for Mean Number of Spikes in a Network Spike, Shafer Lab (AID 2284053)
Procedure, shortened: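 First, rat cortical cells (1.5 x 10^5/well) were seeded onto MEA wells; second, dosing began at plating and was refreshed on DIV 5 and 9; finally, network-spike spike counts across DIV 5–12 were summarized as AUC.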

[15] = CCTE_Shafer_MEA_dev_per_network_spike_spike_percent: CCTE's Neural Network Formation Assay for Percent of Spikes in a Network Spike, Shafer Lab (AID 2284054)
Procedure, shortened: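 Developing networks of rat cortical neurons are dosed at day 0 and recorded extracellularly four times up to day 12. The endpoint is the area under the curve of percent spikes in network spikes, fitted in the negative direction relative to DMSO.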

[16] = CCTE_Shafer_MEA_dev_LDH: CCTE's Lactate Dehydrogenase Assay for Cytotoxicity in the Neural Network Formation Assay, Shafer Lab (AID 2284068; active means hit-call score of the fitted dose curve at least 0.9, where 1 is the maximum;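 further: exposure for twelve days from plating with re-dosing on DIV 5 and 9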)
Procedure, shortened: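 Developing rat cortical networks on MEA plates are exposed to compound for 12 days from plating. LDH activity is measured spectrophotometrically, with DMSO as baseline.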

[17] = CCTE_Shafer_MEA_dev_AB: CCTE's Alamar Blue Assay for Cytotoxicity in the Neural Network Formation Assay, Shafer Lab (AID 2284083; active means hit-call score of the fitted dose curve at least 0.9, where 1 is the maximum;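 further: resazurin reduction fluorescence as viability of cultured neurons; twelve days of exposure from plating with re-dosing on DIV 5 and 9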)
Procedure, shortened: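 Cytotoxicity companion to the developmental MEA: primary rat cortical neurons, 12-day exposure starting day 0, compound refreshed DIV 5 and 9; resazurin fluorescence, fitted against DMSO vehicle.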

[18] = CCTE_Shafer_MEA_dev_correlation_coefficient_mean: CCTE's Neural Network Formation Assay for Mean Correlation Coefficient, Shafer Lab (AID 2284093);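 further: well mean pairwise spike train correlation integrated as AUC over recording days 5 to 12; potency fitted for loss of correlation relative to DMSO vehicle wells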
Procedure, shortened: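 Extracellular firing from rat cortical networks on 48-well MEAs, DMSO-referenced, negative fitting direction. Compound present from plating to DIV12; mean pairwise correlation per well integrated over DIV5–12 recordings by trapezoidal AUC.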

[19] = UKN2_HCS_IMR90_neural_migration: University of Konstanz (UKN) Leist Lab Neural Crest Cell Migration Assay in human induced IMR90 Pluripotent Stem Cells (UKN2) (AID 2284204); conditions: actives raise or lower the signal
Procedure, shortened: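 Using a 96-well stopper format with PLO/laminin/fibronectin coating, neural crest cells from iPSC migrate in cytokine-supplemented N2-S medium; after 24 h, chemicals are applied for a further 24 h, then cells are imaged after dye staining.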

[20] = IUF_NPC1b_proliferation_BrdU_72hr: Leibniz Research Institute for Environmental Medicine (IUF) 72-hour Neural Progenitor Cell Bromodeoxyuridine (BrdU) Proliferation Assay (NPC1b) (AID 2284207)
Procedure, shortened: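 Neural progenitor spheres of human fetal origin are treated for three days; BrdU added for the last 16 h is quantified by luminescence ELISA, with DMSO as baseline and EGF/FGF omission as positive control.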

[21] = IUF_NPC1a_proliferation_area_72hr: Leibniz Research Institute for Environmental Medicine (IUF) 72-hour Neural Progenitor Cell Proliferation Area Assay (NPC1a) (AID 2284208)
Procedure, shortened: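 Single 0.25–0.35 mm human fetal neural progenitor spheres in proliferation medium with EGF and FGF, exposed 72 h from plating without renewal at 37C, pH 7.2-7.6. Sphere area growth measured by automated phase-contrast imaging, relative to DMSO.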

[22] = IUF_NPC1_viability_72hr: Viability Assessment at 72 hours in the Leibniz Research Institute for Environmental Medicine (IUF) Neural Progenitor Cell Proliferation Assay (NPC1) (AID 2284209)
Procedure, shortened: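 Spheres of primary human neural progenitors were plated singly in proliferation medium and treated for 72 h. Mitochondrial reduction of resazurin was then measured by fluorescence and analysed against DMSO controls.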

[23] = CCTE_Mundy_HCI_Cortical_Synap_Neur_Matur_NeuriteSpotCountPerNeuriteLength: CCTE's Synaptogenesis and Neurite Maturation Assay in rat cortical cells for Neurite Spot Count per Neurite Length, Mundy Lab (AID 2284210)
Procedure, shortened: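 Neurite-associated synapse density (synaptophysin puncta per unit neurite length) is measured by fluorescence high-content imaging in rat cortical cultures treated from DIV 7 and fixed at DIV 12, with DMSO as negative control.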

[24] = CCTE_Mundy_HCI_Cortical_Synap_Neur_Matur_BPCount: CCTE's Synaptogenesis and Neurite Maturation Assay in rat cortical cells for Branch Point Count, Mundy Lab (AID 2284211)
Procedure, shortened: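 HCI read-out of branch points from MAP2/synaptophysin/Hoechst immunofluorescence; rat cortical cultures, AraC DIV 5, dosing DIV 7, fixed DIV 12; fit in positive direction vs DMSO baseline.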

[25] = CCTE_Mundy_HCI_Cortical_NOG_NeuriteCount: CCTE's Neurite Outgrowth Assay in rat cortical cells for Neurite Count, Mundy Lab (AID 2284212);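 further: cells fixed about two days after chemical exposure began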
Procedure, shortened: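 Rat cortical primary cells; compound added 2 h post-plating, 1/10 dilution of working solution. Anti-betaIII-tubulin/AF488 ICC; ArrayScan neurite count vs DMSO.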

Measured: AC50

C[C@@H]1CCO[C@H]2Cn3cc(C(=O)NCc4ccc(F)cc4F)c(=O)c(O)c3C(=O)N12
active: [1] 2.57 µM | [2] 1.64 µM | [3] 1.46 µM | [4] 1.67 µM | [5] 1.65 µM | [6] 1.8 µM | [8] 1.74 µM | [10] 1.54 µM | [11] 1.11 µM | [12] 0.901 µM | [14] 0.983 µM | [15] 0.691 µM | [16] 1.07 µM | [17] 1.8 µM | [18] 1.52 µM | [23] 7.38 µM | [24] 1.14 µM
inactive: [7] | [9] | [13] | [19] | [20] | [21] | [22] | [25]
